Measured values reported in PubChem BioAssay (NCATS).
Inconclusive results are not listed. The source made the active and inactive calls. Unless noted, calls come from the whole dose curve; as a rule, active = well fitted cell-killing curve with a large enough effect; inconclusive = small, poorly fitted or top-dose-only effect, or effect the other way; inactive = no such curve, though single readings can be large or run the other way.

Key:
[1] = Quantitative High-Throughput drug screen in 47 multiple myeloma cell lines against the NCATS MIPE library collection: RPMI8226_ATCC cell viability assay (AID 1919871); note: nearly all actives have a fitted effect of over 30% in size
In short: (§1)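 Plated at 500 cells per well, myeloma lines received MIPE 4.0 compounds by pin tool. Following 48 h culture at 37 °C, CellTiter-Glo luminescence gave viability relative to DMSO and media-only controls.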

[2] = Quantitative High-Throughput drug screen in 47 multiple myeloma cell lines against the NCATS MIPE library collection: KMS11_JCRBsus cell viability assay (AID 1919873); note: nearly all actives have a fitted effect of over 50% in size
In short: as §1

[3] = qHTS for identification of novel therapeutic agents for treatment of microphthalmiaassociated transcription factor (MiT) renal cell carcinoma (RCC) (AID 1963991; calls by dose curve); conditions: CellTiter-Glo, 48 h; for z-score: stronger effect = lower value; for Potency: active = Z-AUC below -0.8 in all three lines
In short: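 Viability of three TFE3-fusion renal carcinoma lines measured by CellTiter-Glo after 48 h treatment with each of 1912 compounds at 11 concentrations. Responses scaled between DMSO (100%) and empty wells (0%) before curve fitting.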

[4] = Quantitative High-Throughput drug screen in 47 multiple myeloma cell lines against the NCATS MIPE library collection: OPM2_DSMZ cell viability assay (AID 1919872); note: nearly all actives have a fitted effect of over 30% in size
In short: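 Viability readout: CellTiter-Glo luminescence following 5 min room-temperature incubation with reagent. Prior exposure: 48 h, 37C, humidified 5% CO2, 500 cells per well.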

[5] = Quantitative High-Throughput drug screen in 47 multiple myeloma cell lines against the NCATS MIPE library collection: KMS28BM_JCRB cell viability assay (AID 1919874); note: nearly all actives have a fitted effect of over 35% in size
In short: as §1

[6] = qHTS drug screen for cell cycle checkpoint inhibitors in PARPi-resistant BRCA-mutant ovarian cancer cell lines. (AID 1963452; calls by dose curve); conditions: PEO1/OlaR viability, CellTiter-Glo luminescence, 96 h; for Z-AUC: stronger effect = lower value
In short: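 PEO1, PEO4 and PEO1/OlaR ovarian cancer cells, 600 per well, exposed 96 h at 37C to a dilution series. Viability read by CellTiter-Glo luminescence, normalized to DMSO and empty wells; activity summarized as Z-AUC.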

[7] = TFE3-RCC UOK109 viability, measured here: UOK109 Z-AUC
[8] = TFE3-RCC viability, measured here: UOK124 Z-AUC
[9] = TFE3-RCC viability, measured here: UOK145 Z-AUC
[10] = measured here: PEO1 parental Z-AUC
Potency is the fitted concentration of half-maximal effect.

CCNC(=O)[C@H]1O[C@@H](n2cnc3c(N)nc(NCCc4ccc(CCC(=O)O)cc4)nc32)[C@H](O)[C@H]1O
Potency [1]: inactive | Potency [2]: inactive | z-score [3, 7]: 0.882 | z-score [3, 8]: 0.527 | z-score [3, 9]: 0.68

C#C[C@]1(O)CC[C@H]2[C@H]3CCc4cc(OC)ccc4[C@H]3CC[C@@]21C
Potency [4]: inactive

CCOC(=O)[C@@H](N)CCC(=O)N[C@@H](CSCc1ccccc1)C(=O)N[C@@H](C(=O)OCC)c1ccccc1
Potency [1]: inactive | Potency [5]: inactive | Z-AUC [6]: 1.2 (inactive) | Z-AUC [6, 10]: 1.04 | Z-AUC ([6]; measured here: PEO4 Z-AUC): 1.07 | z-score [3, 7]: -0.0164 | z-score [3, 8]: 0.492 | z-score [3, 9]: 0.0682

CO[C@@H]1C(N(C)C(=O)c2ccccc2)C[C@H]2O[C@]1(C)n1c3ccccc3c3c4c(c5c6ccccc6n2c5c31)C(=O)NC4=O (some centres not stated)
Potency [1]: 5.26 µM (active) | Potency [2]: 2.35 µM (active) | Z-AUC [6]: 0.0475 (inactive) | Z-AUC [6, 10]: 0.0888 | Z-AUC ([6]; measured here: PEO4 Z-AUC): -0.413

CN1CCC[C@H]1CCO[C@](C)(c1ccccc1)c1ccc(Cl)cc1
Potency [1]: inactive | Potency [5]: 5.26 µM (active)

CCC[C@@H](NC(=O)[C@@H]1[C@H]2CCC[C@@H]2CN1C(=O)[C@@H](NC(=O)[C@@H](NC(=O)c1cnccn1)C1CCCCC1)C(C)(C)C)C(=O)C(=O)NC1CC1
Potency [1]: 16.6 µM (active) | Potency [5]: 18.7 µM (active)

O=C(c1ccc(C(=O)N2CCC(N3CCCC3)CC2)c(Nc2ccccc2)c1)N1CCC(N2CCCC2)CC1
Potency [1]: inactive | Potency [2]: inactive | Z-AUC [6]: 0.276 (inactive) | Z-AUC [6, 10]: 0.308 | Z-AUC ([6]; measured here: PEO4 Z-AUC): 0.42 | z-score [3, 7]: 0.9 | z-score [3, 8]: 1.07 | z-score [3, 9]: 0.591

CCN1CCN(c2ccc(Nc3cc(N(C)C(=O)Nc4c(Cl)c(OC)cc(OC)c4Cl)ncn3)cc2)CC1
Potency [1]: inactive | Potency [2]: inactive | Potency [5]: inactive | Z-AUC [6]: 0.0169 (inactive) | Z-AUC [6, 10]: -0.00584 | Z-AUC ([6]; measured here: PEO4 Z-AUC): 0.0335

Cc1cc(-c2ncc(CC(=O)Nc3ccc(-c4cnccn4)cn3)cc2C)ccn1
Potency [2]: 1.87 µM (active) | Potency [5]: inactive | Z-AUC [6]: -1.15 (inactive) | Z-AUC [6, 10]: -0.663 | Z-AUC ([6]; measured here: PEO4 Z-AUC): -0.646

CC[C@@H]([C@H](C)O)n1ncn(-c2ccc(N3CCN(c4ccc(OCC5CO[C@@](Cn6cncn6)(c6ccc(F)cc6F)C5)cc4)CC3)cc2)c1=O (some centres not stated)
Potency [2]: 11.8 µM (active) | Z-AUC [6]: 0.357 (inactive) | Z-AUC [6, 10]: -0.0959 | Z-AUC ([6]; measured here: PEO4 Z-AUC): -0.133

COc1ccc(CCC(=O)Nc2nc3ccc(Cl)cc3s2)cc1OC
Potency [4]: inactive | Potency [2]: 11.8 µM (active) | Z-AUC [6]: -1.42 (inactive) | Z-AUC [6, 10]: -0.917 | Z-AUC ([6]; measured here: PEO4 Z-AUC): -0.954

CC(C)(O)CC(=O)NCCn1ccc2ncnc(Nc3ccc(Oc4cccc(C(F)(F)F)c4)c(Cl)c3)c21
Potency [5]: 26.4 µM (active) | Z-AUC [6]: 0.0129 (inactive) | Z-AUC [6, 10]: -0.0981 | Z-AUC ([6]; measured here: PEO4 Z-AUC): -0.515

CC1(C)CC(=O)c2c(C(F)(F)F)nn(-c3ccc(C(N)=O)c(NC4CCC(O)CC4)c3)c2C1 (configuration not stated)
Potency [2]: 0.0118 µM (active) | Potency [5]: 0.0372 µM (active) | Potency [6]: 219 nM (active) | Z-AUC [6, 10]: -1.53 | Z-AUC ([6]; measured here: PEO4 Z-AUC): -1.31 | Potency ([3]; TFE3-RCC UOK109 viability): 372 nM (active) | z-score [3, 7]: -1.31 | z-score [3, 8]: -0.879 | z-score [3, 9]: -1.53

CCCCC[C@H](O)C=C[C@H]1[C@H](O)CC(=O)[C@H]1CC=CCCCC(=O)O
Potency [4]: inactive | Potency [5]: inactive | Z-AUC [6]: 1.09 (inactive) | Z-AUC [6, 10]: 0.516 | Z-AUC ([6]; measured here: PEO4 Z-AUC): 0.73 | z-score [3, 7]: 1.12 | z-score [3, 8]: 0.597 | z-score [3, 9]: 0.962

C=CC(=O)Nc1cccc(Sc2nc(Nc3ccc(N4CCN(C)CC4)cc3)ncc2Cl)c1
Z-AUC [6]: -0.713 (inactive) | Z-AUC [6, 10]: 0.0484 | Z-AUC ([6]; measured here: PEO4 Z-AUC): 0.0662

CCN1C[C@H](C)n2c(c(O)c3c(=O)n(Cc4ccc(F)c(Cl)c4)nc(C(=O)NC)c32)C1=O
Potency [2]: inactive | Potency [5]: 13.2 µM (active) | z-score [3, 7]: 0.808 | z-score [3, 8]: 0.545 | z-score [3, 9]: 2.87

CCCC1OC2C[C@@H]3[C@H]4CCC5=CC(=O)C=C[C@]5(C)[C@H]4C(O)C[C@]3(C)[C@]2(C(=O)CO)O1 (some centres not stated)
Potency [2]: 0.0015 µM (active) | Z-AUC [6]: -0.0333 (inactive) | Z-AUC [6, 10]: 0.534 | Z-AUC ([6]; measured here: PEO4 Z-AUC): -0.396

CN(C)c1ccccc1CN1CCCN(Cc2ccccc2N(C)C)C1c1ccncc1
Potency [5]: inactive | Z-AUC [6]: -0.339 (inactive) | Z-AUC [6, 10]: 0.0487 | Z-AUC ([6]; measured here: PEO4 Z-AUC): -0.169

CCCCN(CCCC)CC(O)c1cc(Cl)cc2c1-c1ccc(Cl)cc1C2=Cc1ccc(Cl)cc1 (configuration not stated)
Potency [5]: 23.5 µM (active)

CN(CC=CC#CC(C)(C)C)Cc1cccc2ccccc12
Potency [2]: inactive | Potency [5]: inactive | z-score [3, 7]: 0.358 | z-score [3, 8]: 0.58 | z-score [3, 9]: 2.39

Cc1cc(CS(=O)(=O)c2ccccc2)cc(OCc2ccc(CN3CCC[C@H]3CO)cc2)c1
Potency [4]: inactive | Potency [5]: inactive

Nc1ccc(-c2ccc3ncc4ccc(=O)n(-c5cccc(C(F)(F)F)c5)c4c3c2)cn1
Potency [4]: 5.9 nM (active) | Z-AUC [6]: -1.37 (inactive) | Z-AUC [6, 10]: -2.21 | Z-AUC ([6]; measured here: PEO4 Z-AUC): -1.55 | Potency ([3]; TFE3-RCC UOK109 viability): 3320 nM (active) | z-score [3, 7]: -2.43 | z-score [3, 8]: -4.62 | z-score [3, 9]: -4.33

O=[N+]([O-])c1ccc(Nc2ccccc2-c2ccccc2)c2nonc12
Z-AUC [6]: 0.186 (inactive) | Z-AUC [6, 10]: 0.785 | Z-AUC ([6]; measured here: PEO4 Z-AUC): 0.946

C[C@]12CC[C@@H]3c4ccc(O)cc4CC[C@H]3[C@H]1[C@@H](O)[C@@H](O)[C@H]2O
Potency [4]: inactive | Potency [5]: inactive | Z-AUC [6]: 1 (inactive) | Z-AUC [6, 10]: 0.841 | Z-AUC ([6]; measured here: PEO4 Z-AUC): 0.542
